This is an account of results in article PMC7826789 (International Journal of Molecular Sciences, 2021).
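Further: KINOMEscan scanMAX binding as percent activity remaining versus control; lower means stronger binding.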

In the first assay the test system is ABL1(F317L)-phosphorylated. The note with it: Compound Concentration (nM):1000.
In the case of `COc1ccc2[nH]c3c4[nH]c5ccc(OC)cc5c4c4c(c3c2c1)C(=O)NC4=O` [GW296115X], the “Percent Control” value was determined as 75%.

Turning to `CCn1c(-c2nonc2N)nc2c(C#CC(C)(C)O)nc(OCCNC)cc21.Cl` [GSK949675], the “Percent Control” value was 100%. On the same count and under the same terms, the figure for `CN(C)CCNC(=O)Nc1ccc(N(C)c2ccnc(Nc3ccc(CS(C)(=O)=O)cc3)n2)cc1.Cl` [GW830900A] is 84%; for `NS(=O)(=O)c1ccc(N/N=C2\C(=O)Nc3ccc(C(=O)NCCc4c[nH]cn4)cc32)cc1` [GW300660X] it is 100%; for `C[C@@H](Oc1cc(-n2cnc3ccc(OC4CCN(C)CC4)cc32)sc1C(N)=O)c1ccccc1Cl` [GSK579289A] it is 78%. Still for that read-out and setting: the figure for `NS(=O)(=O)c1ccc(Nc2ncc(-c3ccccc3)o2)cc1` [GW572399X] is 100%; for `Cc1cc(O)cc(C)c1/C=C/c1cncc(C(N)=O)c1` [GW435821X] it is 9%. Still for that read-out and setting: the figure for `COc1ccc2cc(-c3c(-c4ccncc4)nc(-c4ccc(S(C)(=O)=O)cc4C)n3C)ccc2c1` [SB-633825] is 74%; for `COc1cc2ncn(-c3cc(O[C@H](C)c4ccccc4Cl)c(C(N)=O)s3)c2cc1OC` [GSK237701A] it is 71%. As to `COC(=O)Nc1nc2ccc(Oc3ccc(NC(=O)Nc4cc(C(F)(F)F)ccc4F)cc3)cc2s1.Cl` [GW693917A], the “Percent Control” value is given as 14%. For the molecule `COc1cc2ncnc(Nc3ccc4c(cnn4Cc4ccccc4)c3)c2cc1OC.Cl` [GW282449A], the “Percent Control” value is 60%. With `C/C(Nc1ccc(S(N)(=O)=O)cc1)=C1/C(=O)Nc2ccccc21` [GW335962X], the “Percent Control” value stood at 89%. The same measure, in the same setting: in the case of `Cl.O=C(Nc1ccc(Oc2ccc3[nH]c(NC(=O)c4ccccc4)nc3c2)cc1)Nc1cc(C(F)(F)F)ccc1F` [GW709042A] it was 80%. Same read-out and setting: the figure for `CCc1ccc(Oc2nccc(-c3c(-c4ccc(F)cc4)ncn3C3CCNCC3)n2)cc1` [SB-242719] is 98%; for `COc1cc(N2CCN(C(C)C)CC2)ccc1Nc1nc(Nc2ccc(F)cc2C(=O)NC[C@@H](O)CO)c2cc[nH]c2n1` [GSK1392956A] it is 49%.

As to `O=C(Nc1n[nH]c2nc(-c3ccc(O)cc3)c(Br)cc12)C1CC1` [SB-725317], the “Percent Control” value was determined as 100%.

Take `O=C1Nc2ccc(C(=O)c3ccco3)cc2C1=Cc1cc(Cl)c(O)c(Cl)c1` [GW406108X]: the “Percent Control” value was found to be 71%. The same measure, in the same setting: in the case of `COc1cccc(-n2ncc3c(N/N=C/c4ccncc4)ncnc32)c1` [GW784752X] it was 24%; in that of `NS(=O)(=O)c1ccc(N/N=C2\C(=O)Nc3ccc(C(=O)NCc4ccncc4)cc32)cc1` [GW300657X], 54%. The same measure, in the same setting: the figure for `Nc1ncnc2occ(-c3ccc(NC(=O)Nc4cc(C(F)(F)F)ccc4F)cc3)c12` [GW770249X] is 54%; for `NS(=O)(=O)c1ccc(N/N=C2\C(=O)Nc3ccc(Cl)cc32)cc1` [GW280670X] it is 100%. Same read-out and setting: in the case of `COc1cccc(-c2c[nH]c3c(N/N=C/c4ccncc4)ncnc23)c1` [GW814408X] it was 19%; in that of `COc1ccccc1-c1cc(/C=C2\C(=O)Nc3ncc(Br)cc32)cc(Br)c1O` [GW442130X], 100%; in that of `CC(C)COC(=O)c1ccc2c(c1)/C(=C/Nc1ccc(S(N)(=O)=O)cc1)C(=O)N2` [GW416981X], 100%. In the case of `CC1=C(C(=O)Nc2ccc3[nH]ncc3c2)C(c2ccc(Cl)c(Cl)c2)CC(=O)N1` (stereo not shown) [GSK299115A], the “Percent Control” value is listed as 74%. For the molecule `COc1ccc(COc2ccc(Cc3cnc(N)nc3N)cc2OC)cc1` [GW632580X], the “Percent Control” value came to 93%. On to `COc1cc(C=NNc2ncnc3c2cnn3-c2ccccc2)ccc1O` [GW513184X], for which the “Percent Control” value is listed as 91%. Same read-out and setting: in the case of `Cl.O=C(O[C@H]1CN[C@H](C#Cc2cc3ncnc(Nc4ccc5c(cnn5Cc5ccccc5)c4)c3s2)C1)N1CCOCC1` [GSK200398A] it was 52%.

In another assay the test system is ABL1(H396P)-nonphosphorylated. The note with it: Compound Concentration (nM):1000.
As for `COc1cc(/C=N/Nc2ncnc3[nH]ncc23)ccc1O` [GW578748X], the “Percent Control” value was determined as 0%.

As for `NS(=O)(=O)c1ccc(N/N=C2\C(=O)Nc3ccc(-c4cnco4)cc32)cc1` [GW276655], the “Percent Control” value is 58%. Still for that read-out and setting: in the case of `CN1CCN(C(=O)c2ccc(NC(=O)Nc3ccc(N(C)c4ccnc(Nc5ccc(CS(C)(=O)=O)cc5)n4)cc3)cc2)CC1.Cl` [GW830263A] it was 1.4%; in that of `CCS(=O)(=O)c1ccc(OC)c(Nc2ncc(-c3cccc(OC)c3)o2)c1` [GW580509X], 1.4%; in that of `Cl.O=S1CCN(Cc2ccc(-c3ccc4ncnc(Nc5ccc(OCc6ccccc6)c(F)c5)c4c3)o2)CC1` [GW576924A], 99%. Turning to `CC1=C(C(=O)Nc2ccc3[nH]ncc3c2)C(c2ccc3ccccc3c2)CC(=O)N1` (stereo not shown) [GSK270822A], the “Percent Control” value was found to be 59%. Take `COc1ccc2c(-c3ccnc(Nc4cccc(OC(F)(F)F)c4)n3)cnn2n1` [GW810372X]: the “Percent Control” value worked out at 87%.

Consider `Cl.O=C(Nc1ccc(Oc2ccc3[nH]c(NC(=O)c4ccco4)nc3c2)cc1)Nc1cc(C(F)(F)F)ccc1F` [GW683134A], for which the “Percent Control” value came out at 0.7%.

For the molecule `CCS(=O)(=O)c1ccc(OC)c(Nc2ncc(-c3cccc(F)c3)o2)c1` [GW621970X], the “Percent Control” value was 1.1%.

With `COc1cc(C)c(N(C)C(=O)CN(C)C)cc1Nc1nc(Nc2cccc(F)c2C(N)=O)c2cc[nH]c2n1` [GSK2219385], the “Percent Control” value turned out to be 51%. Still for that read-out and setting: in the case of `Cl.c1ccc(Cc2nc3ccc(Nc4ncnc5ccccc45)cc3[nH]2)cc1` [GR269666A] it was 86%; in that of `COc1ccc2[nH]c3c4[nH]c5ccc(OC)cc5c4c4c(c3c2c1)C(=O)NC4=O` [GW296115X], 34%; in that of `CCn1c(-c2nonc2N)nc2c(C#CC(C)(C)O)nc(OCCNC)cc21.Cl` [GSK949675], 85%. For the molecule `CN(C)CCNC(=O)Nc1ccc(N(C)c2ccnc(Nc3ccc(CS(C)(=O)=O)cc3)n2)cc1.Cl` [GW830900A], the “Percent Control” value came out at 38%. Still for that read-out and setting: in the case of `NS(=O)(=O)c1ccc(N/N=C2\C(=O)Nc3ccc(C(=O)NCCc4c[nH]cn4)cc32)cc1` [GW300660X] it was 93%. Still for that read-out and setting: the figure for `C[C@@H](Oc1cc(-n2cnc3ccc(OC4CCN(C)CC4)cc32)sc1C(N)=O)c1ccccc1Cl` [GSK579289A] is 43%; for `NS(=O)(=O)c1ccc(Nc2ncc(-c3ccccc3)o2)cc1` [GW572399X] it is 35%; for `Cc1cc(O)cc(C)c1/C=C/c1cncc(C(N)=O)c1` [GW435821X] it is 4.9%.

`COc1ccc2cc(-c3c(-c4ccncc4)nc(-c4ccc(S(C)(=O)=O)cc4C)n3C)ccc2c1` [SB-633825]: the “Percent Control” value is given as 58%. On the same count and under the same terms, the figure for `COc1cc2ncn(-c3cc(O[C@H](C)c4ccccc4Cl)c(C(N)=O)s3)c2cc1OC` [GSK237701A] is 20%; for `COC(=O)Nc1nc2ccc(Oc3ccc(NC(=O)Nc4cc(C(F)(F)F)ccc4F)cc3)cc2s1.Cl` [GW693917A] it is 0%; for `COc1cc2ncnc(Nc3ccc4c(cnn4Cc4ccccc4)c3)c2cc1OC.Cl` [GW282449A] it is 80%. On the same count and under the same terms, the figure for `C/C(Nc1ccc(S(N)(=O)=O)cc1)=C1/C(=O)Nc2ccccc21` [GW335962X] is 72%. Same read-out and setting: in the case of `Cl.O=C(Nc1ccc(Oc2ccc3[nH]c(NC(=O)c4ccccc4)nc3c2)cc1)Nc1cc(C(F)(F)F)ccc1F` [GW709042A] it was 9.9%; in that of `CCc1ccc(Oc2nccc(-c3c(-c4ccc(F)cc4)ncn3C3CCNCC3)n2)cc1` [SB-242719], 77%. As for `COc1cc(N2CCN(C(C)C)CC2)ccc1Nc1nc(Nc2ccc(F)cc2C(=O)NC[C@@H](O)CO)c2cc[nH]c2n1` [GSK1392956A], the “Percent Control” value stood at 97%. The same measure, in the same setting: the figure for `O=C(Nc1n[nH]c2nc(-c3ccc(O)cc3)c(Br)cc12)C1CC1` [SB-725317] is 1.9%. The same measure, in the same setting: in the case of `O=C1Nc2ccc(C(=O)c3ccco3)cc2C1=Cc1cc(Cl)c(O)c(Cl)c1` [GW406108X] it was 60%; in that of `COc1cccc(-n2ncc3c(N/N=C/c4ccncc4)ncnc32)c1` [GW784752X], 0%.

With `NS(=O)(=O)c1ccc(N/N=C2\C(=O)Nc3ccc(C(=O)NCc4ccncc4)cc32)cc1` [GW300657X], the “Percent Control” value was found to be 63%. As for `Nc1ncnc2occ(-c3ccc(NC(=O)Nc4cc(C(F)(F)F)ccc4F)cc3)c12` [GW770249X], the “Percent Control” value was 2.9%. As for `NS(=O)(=O)c1ccc(N/N=C2\C(=O)Nc3ccc(Cl)cc32)cc1` [GW280670X], the “Percent Control” value amounted to 81%.

With `COc1cccc(-c2c[nH]c3c(N/N=C/c4ccncc4)ncnc23)c1` [GW814408X], the “Percent Control” value is recorded as 0%. The same measure, in the same setting: in the case of `COc1ccccc1-c1cc(/C=C2\C(=O)Nc3ncc(Br)cc32)cc(Br)c1O` [GW442130X] it was 48%; in that of `CC(C)COC(=O)c1ccc2c(c1)/C(=C/Nc1ccc(S(N)(=O)=O)cc1)C(=O)N2` [GW416981X], 75%. Still for that read-out and setting: in the case of `CC1=C(C(=O)Nc2ccc3[nH]ncc3c2)C(c2ccc(Cl)c(Cl)c2)CC(=O)N1` (stereo not shown) [GSK299115A] it was 79%; in that of `COc1ccc(COc2ccc(Cc3cnc(N)nc3N)cc2OC)cc1` [GW632580X], 88%. Still for that read-out and setting: the figure for `COc1cc(C=NNc2ncnc3c2cnn3-c2ccccc2)ccc1O` [GW513184X] is 4.7%; for `Cl.O=C(O[C@H]1CN[C@H](C#Cc2cc3ncnc(Nc4ccc5c(cnn5Cc5ccccc5)c4)c3s2)C1)N1CCOCC1` [GSK200398A] it is 80%.
